ClpP mod = qHTS Assay for Activators of ClpP | AID 651965, 2013 | actives 1.9% (n = 340,000) | Potency, µM (doses to about 57.5 µM), for inactives: at the highest dose activity change, negative = active | purified B. subtilis ClpP, FRET peptide cleavage, 20 min | ATP-dependent Clp protease proteolytic subunit (Bacillus subtilis (strain 168)), P80244; active means well fitted falling curve with a large enough effect; inconclusive means small, poorly fitted or top-dose-only effect; inactive means no such curve, though single readings can be large or run the other way; further: potency means the concentration at half of the fitted maximal effect; the source files actives as falling curves though it sought activators and does not explain the sign; nearly all actives have a fitted effect of over 65% in size
Target sequence (P80244 whole entry, looked up): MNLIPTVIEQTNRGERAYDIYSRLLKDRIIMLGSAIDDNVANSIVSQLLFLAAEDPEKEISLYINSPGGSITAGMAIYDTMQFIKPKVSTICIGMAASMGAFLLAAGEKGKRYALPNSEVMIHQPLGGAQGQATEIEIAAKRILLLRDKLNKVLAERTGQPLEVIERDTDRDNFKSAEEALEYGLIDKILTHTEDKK
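ClpP 10 microg/mL final, pH 8 Tris/KCl buffer with BSA, glycerol, Tween-20; compound pinned in; FRET-FV substrate; RT 20 min; Ex320/Em430; ΔFRET vs ADEP 5.8 microM, DMSO, no enzyme.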
D3 ag = agonists of human D3 dopamine receptor; D3R DiscoveRx beta-arrestin cells, luminescence, 90 min; max activation, %; actives 0.58% (n = 410,000); AID 652048; in the data active means max activation above about 30%; further: 0% is about no effect
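Agonist-mode cell screen: cells plated at 1500/well and incubated overnight at 37 °C, then exposed to library compounds for 90 min at 37 °C. Detection reagent was added for 30–60 min at room temperature, and luminescence was read.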
DRD3 antagonist = blocks the human D3 dopamine receptor; D3R cells, DiscoveRx beta-arrestin luminescence, antagonist mode; stronger effect = lower value; max response, negative = inhibition, %; actives 2.5% (n = 360,000); P35462; in the data active means max response below about -50%; inconclusive means no clear call, values can overlap the other calls; further: on the % scale 0 is the no-effect control and ±100 the full control effect
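Cells plated overnight at 1500 cells/well, then exposed to library compounds with dopamine controls for 90 minutes at 37 degrees C. DiscoveRx reagent added for 30–60 minutes at room temperature; luminescence read, quantitative HTS format.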
IL1B secr inh = inhibitors of inflammasome signaling (IL-1 beta secretion). THP-1 LPS/ATP IL-1B secretion, AlphaLISA, 16 h; stronger effect = lower value. activity change, % at 57.5 µM. actives 4.7% (n = 360,000). AID 743279; in the data active means activity change below about -50%; inconclusive means mostly about -30% to -49%; further: on the % scale 0 is the no-effect control and ±100 the full control effect
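THP-1 cells pretreated 1 hr with compounds (up to 57.5 uM final), then stimulated with LPS (250 ng/mL final) plus ATP (1.25 mM final); secreted IL-1B measured by AlphaLISA after 16 hr, decreased signal indicating inhibition.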
TDP1 cell CPT = DT40-hTDP1 cell growth loss with CPT. chicken DT40 Tdp1-/-;hTDP1 cells + 20 nM CPT, ATP luminescence, 48 h. Potency, µM (doses to about 46.2 µM), for inactives: at the highest dose activity change, negative = growth inhibition, hits mostly inhibitors. actives 12% (n = 420,000). AID 686979; further: potency means the concentration at half of the fitted maximal effect; on the % scale 0 is the no-effect control and ±100 the full control effect; nearly all actives have a fitted effect of over 55% in size
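Chicken DT40 Tdp1-/- cells stably complemented with human TDP1 were seeded at 400 cells/well in medium containing 20 nM camptothecin, exposed to pin-transferred compounds, and grown at 37 °C for at least 48 hr. Viability was read as ATP luminescence.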
TDP1 cell noCPT = qHTS for Inhibitors of human tyrosyl-DNA phosphodiesterase 1 (TDP1): qHTS in cells in absence of CPT | AID 686978, 2013 | DT40 Tdp1-/- hTDP1 cells, no CPT, ATP luminescence, 48 h | actives 15% (n = 420,000) | Potency, µM (doses to about 46.2 µM), for the others: at the highest dose activity change, negative = growth inhibition, actives largely listed as inhibitors; further: potency means the concentration at half of the fitted maximal effect; on the % scale 0 is the no-effect control and ±100 the full control effect; nearly all actives have a fitted effect of over 55% in size
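Cells were dispensed at 400 per well, compounds added by pin tool, plates incubated ≥48 hr at 37 °C, then CellTiter-Glo added for 30 min at room temperature before luminescence reading. Line: DT40 Tdp1-/- complemented with hTDP1; camptothecin omitted.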
Numbers without * were called inactive; ? = inconclusive; . = no result given. The list is not random: actives were taken first. Their share in the collection is about 21%. Unless noted, the call rests on the fitted dose curve; in most records, active means well fitted inhibition curve with a large enough effect; inconclusive means small, poorly fitted or top-dose-only effect; inactive means flat fitted curve, though single readings scatter.

SMILES	ClpP mod	D3 ag	DRD3 antagonist	IL1B secr inh	TDP1 cell CPT	TDP1 cell noCPT
C=CCSc1nnc2nc3c(nn12)c1cc(C)ccc1n3CC=C	1.7%	-3.9	-8.1	-7.3	16.4µM*	?
O=C(CN1CCN(Cc2ccc3c(c2)OCO3)CC1)Nc1ccc2c(c1)OCO2	0.4%	-4.7	?	-10.0	-17.9%	-3.2%
CCOc1ccc(CCNC(=O)CCN2N=C(c3ccc(OC)cc3)CCC2=O)cc1OCC	-1.6%	6.8	.	.	?	?
COc1cc2c(cc1OC)C(C)N(CCN1C(=O)c3ccccc3C1=O)CC2 (stereo not drawn)	-1.3%	-2.9	-0.6	7.9	-5.7%	-5.0%
CCN(CC)C(=O)[C@H]1CC(CC(=O)NCCC2=CCCCC2)C(=O)N2CCc3c([nH]c4ccccc34)[C@]12C (stereo partly drawn)	-5.0%	-19.2	?	-16.2	23.1µM*	23.1µM*
Cc1ccc(Cn2c(=O)c3ccccc3n3c(SCC(=O)N4CCCCC4C)nnc23)cc1 (stereo not drawn)	0.3%	-4.7	-15.8	0.0	18.4µM*	16.4µM*
CCc1nc2ccc(C(=O)N(C)Cc3ccccc3)cn2c1N(C)CCCc1ccccc1	1.8%	3.3	12.4	-26.1	?	13µM*
CC[C@]12c3[nH]c4ccccc4c3CCN1C(=O)C(CC(=O)NC/C=C(\C)CCC=C(C)C)C[C@@H]2C(=O)N1CCN(C(=O)C2CC2)CC1 (stereo partly drawn)	0.6%	-39.5	-4.9	?	20.6µM*	14.6µM*
CCCCCNC(=O)C(c1ccccc1)n1c(=O)c(-c2cc3ccccc3[nH]2)nc2ccccc21 (stereo not drawn)	?	2.6	27.5	40.5	?	?
Cc1cnc(C(=O)NC(Cc2ccccc2)c2ccccc2)cn1 (stereo not drawn)	.	4.9	1.9	50.2	-1.6%	-28.7%
O=S(=O)(c1ccccc1)c1nc(-c2cccc(Cl)c2)oc1N1CCOCC1	-10.7%	0.5	14.6	-18.9	?	18.4µM*
COc1ccc(-c2cc(=Nc3ccc(C)cc3)c3ccccc3o2)cc1	-9.3%	-2.7	-16.5	?	?	?
CC1=NN(C(N)=S)C(=O)C1N=Nc1c(C)cc(C)cc1C (stereo not drawn)	5.5%	3.1	-14.0	11.9	0.517µM*	0.581µM*
Cc1ccc(NC(=O)CC2Nc3cc(C)c(C)cc3NC2=O)c(C)c1 (stereo not drawn)	-14.3%	-4.2	.	.	?	?
COC(=O)[C@]12CCCCC=C1N(Cc1ccc3c(c1)OCO3)C(=O)[C@H](CC(=O)N1CCCCC1)C2	-0.4%	-10.6	4.9	-9.0	?	?
O=C(O)c1ccc2c(c1)N(Cc1cccc(F)c1)C(=O)CS2	-0.5%	4.0	6.3	13.9	8.9%	3.0%
CC(C(=O)Nc1ccc(C(F)(F)F)cc1)N(C)CC(=O)N1CCN(Cc2ccccc2)CC1 (stereo not drawn)	-1.1%	-10.7	-1.9	-51.3*	?	?
CCN1CCN(c2ccc(NC(=O)c3ccc4c(c3)[nH]c(=O)n4Cc3ccc(F)cc3)cc2)CC1	-11.3%	-8.3	4.3	29.2	18.4µM*	29.1µM*
CCN1CCN(c2ccc([N+](=O)[O-])c(Sc3nc4ccccc4[nH]3)c2)CC1	-1.4%	-38.8	-93.7*	?	?	?
Cc1nnc(SCC(=O)N2CC(=O)Nc3ccccc32)n1Cc1ccccc1	-0.3%	-6.1	-66.2*	12.5	1.8%	-2.3%
O=C(Cn1nnc(-c2ccc(F)cc2)n1)Nc1cccc(S(=O)(=O)N2CCCC2)c1	0.8%	11.3	31.7	13.0	20.6µM*	?
CCOc1ccccc1CNC(=O)c1ccc(N2Cc3ccccc3Oc3ncccc32)s1	?	-1.8	.	.	?	14.6µM*
CCc1ccc(C2C(C(=O)Nc3ccccc3OC)=C(C)Nc3c(C(=O)Nc4ccc(C)cc4)cnn32)cc1 (stereo not drawn)	4.4%	3.3	.	.	?	?
